Screening results from PubChem BioAssay.
This is a sample that favours compounds with a hit; in the whole collection about 1.8% have one here.
GLP-1R inv ag: inverse agonists of human GLP-1 receptor; P43220; HEK293 GLP-1R CRE-luciferase, luminescence, 24 h; GLP-1R form is constitutively active; Potency, µM (doses to about 38.3 µM), usual class: inhibitors; 410,000 compounds, 1.6% hits; AID 624417; also: nearly all actives have a fitted effect of over 55% in size
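Seeding at 200 cells/uL, 12 h culture, 24 hr compound treatment, then luciferase reagent and a luminescence read; cells are HEK293 stably expressing a constitutively active GLP-1R plus cAMP-responsive luciferase.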
GLP1R cytotox: cytotoxicity counter-screen for GLP-1 receptor inverse agonists; HEK293 cAMP-luciferase reporter cells, luminescence, 24 h; Potency, µM (series often up to 38.3 µM), hits mostly inhibitors; 410,000 compounds, 0.13% hits; AID 624418;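 also: loss of luciferase light is scored as toxicity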
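Quantitative HTS format, 1536 wells, 200 cells/uL seeded. Compounds: 23 nL, 24 h, 37 °C. Detection: luciferase reagent, luminescence at 12 min RT; decreased signal taken as cytotoxic.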
TSHR antag: blocks TSH signaling through the human TSH receptor; P16473; AID 504810; activity change, negative = inhibition, % at 11.5 µM; TSHR-expressing cells, TSH-stimulated cAMP HTRF, 2 h; active compounds read low; 330,000 compounds, 0.2% hits;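 active = activity change below a set negative limit, meaning inhibition stronger than a set level, cut at about -70% in these data; inconclusive = activity change between two set negative limits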
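Inhibition of cAMP made by TSHR-expressing cells under TSH stimulation (4nM final, EC80; 2 h, 37 deg C) is quantified with a one-step lysis HTRF kit, anti-cAMP cryptate versus cAMP-d2.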
GLP1R ag: GLP-1 receptor (human) agonism; P43220; AID 624172; 380,000 compounds, 0.007% hits; Potency, µM (top dose mostly 45.6 µM), most hits filed as activators; HEK293 GLP-1R CRE-luciferase, luminescence, 4-6 h; cells express a hypersensitive GLP-1R form
PTHR1 agonist: agonists of human PTHR1 parathyroid hormone receptor; Q03431; HEK293 GP2 PTHR1 cells, GloSensor cAMP luminescence, 1 h; Potency, µM (doses to about 115 µM), hits mostly activators; 410,000 compounds, 0.075% hits; AID 743266; also: nearly all actives have a fitted effect of over 55% in size
Target sequence (Q03431 whole entry, looked up): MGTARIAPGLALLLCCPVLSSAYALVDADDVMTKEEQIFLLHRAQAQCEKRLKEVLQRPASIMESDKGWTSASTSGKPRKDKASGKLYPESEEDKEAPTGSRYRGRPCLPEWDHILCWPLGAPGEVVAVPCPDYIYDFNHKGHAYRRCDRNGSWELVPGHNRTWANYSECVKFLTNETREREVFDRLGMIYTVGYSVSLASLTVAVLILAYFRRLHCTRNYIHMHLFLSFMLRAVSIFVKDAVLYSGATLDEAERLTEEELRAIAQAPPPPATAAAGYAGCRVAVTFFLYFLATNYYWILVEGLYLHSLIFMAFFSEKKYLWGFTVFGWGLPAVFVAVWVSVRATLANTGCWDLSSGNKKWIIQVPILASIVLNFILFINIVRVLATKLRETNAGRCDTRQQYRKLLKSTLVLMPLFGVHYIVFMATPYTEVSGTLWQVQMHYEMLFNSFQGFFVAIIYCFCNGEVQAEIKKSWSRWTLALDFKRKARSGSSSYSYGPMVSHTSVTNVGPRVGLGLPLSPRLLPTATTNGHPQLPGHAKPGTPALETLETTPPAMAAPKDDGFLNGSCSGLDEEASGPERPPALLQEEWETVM
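HEK-293-derived GP2 cells expressing PTHR1 and a GloSensor cAMP reporter, 3,000/well, plated overnight, given luciferin plus IBMX (each 0.5 mM as added) for 1 h at 37 °C, then compound for 1 h at 37 °C. Luminescence was read after 15 min at room temperature.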
A number is an active result; n = inactive; u = inconclusive; x = not tested or not shown; [ ] = dose if it differs, or a comment. Unless noted, calls follow the shape of the dose curve; as a rule, active = well fitted curve in the direction sought with a large enough effect; inconclusive = small, poorly fitted or top-dose-only effect, or another doubt; inactive = no such curve, though single readings can be large; an effect the other way counts as inactive or inconclusive.

SMILES	GLP-1R inv ag	GLP1R cytotox	TSHR antag	GLP1R ag	PTHR1 agonist
CNCCC=C1c2ccccc2CCc2ccccc21	6.3µM	n	n	n	n
Cc1cc(N2CCCC2)nc2ccc(NC(=S)NCCCN3CCC(C)CC3)cc12	5.01µM	u	n	n	n
O=[N+]([O-])c1ccc(CSc2nnc(Cc3ccccc3)n2-c2ccc(F)cc2)cc1	10µM	n	n	n	n
CC1(C)SC(=S)N(NC(=O)Nc2cccc3ccccc23)C1N(O)C(=O)Nc1ccccc1 (centres undefined)	11.2µM	n	n	n	n
N#Cc1ccc(OCC(O)CN2CCN(C(c3ccccc3)c3ccccc3)CC2)cc1 (centres undefined)	7.1µM	n	n	n	n
CCC(=O)N1CCN(c2ccccc2NC(=O)COc2ccc(C(C)C)cc2)CC1	10µM	n	n	n	n
C[C@]12c3[nH]c4ccc(Cl)cc4c3CCN1C(=O)[C@@H](CC(=O)NCC13CC4CC(CC(C4)C1)C3)C[C@@H]2C(=O)N1CCCCC1	n	n	n	n	n
Cc1ccc(NS(=O)(=O)c2ccccc2)c([N+](=O)[O-])c1	n	n	x	n	n
CCC(C)(C)NC(=O)C(c1ccc(F)cc1)N(Cc1ccc(OC)cc1)C(=O)c1cnccn1 (centres undefined)	n[7.66 µM]	n[7.66 µM]	n	n	n
COc1ccc(S(=O)(=O)N(C)C)cc1NCC(=O)Nc1ccc(Br)c(C)c1	11.2µM	n	n	n	n
O=C(Oc1ccccc1)c1cccc2cccc(C(=O)Oc3ccccc3)c12	10µM	n	n	n	n
Cc1cc(OCc2cc(C(=O)N(C)C(C)c3ccccn3)no2)cc(C)c1Cl (centres undefined)	u	n	-98	n	n
COc1ccc(Cl)cc1NC(=O)CN(C)C(=O)Cc1ccc2c(c1)CCC2	u	n	n	n	n
COc1ccc(C(=O)NCCC2=CCCCC2)cc1	u	n	n	n	n
Fc1ccccc1NC(=S)N/N=C/c1ccccc1Br	u	5.62µM	n	n	n
CNC(=S)N=Nc1c(O)[nH]c2ccccc12	n	11µM	n	n	n
CCSc1nnc(NC(=O)NC(CC)(C(F)(F)F)C(F)(F)F)s1	7.1µM	u	n	n	n
c1ccc(Cn2nnnc2C(c2cccs2)N2CCSCC2)cc1 (centres undefined)	n	n	n	n	n
Cn1nnnc1SCCNCc1cc(Br)ccc1OCc1ccccc1Cl	10µM	n	x	n	n
O=C(/C=C/c1ccc2c(c1)OCO2)NCCSCc1c(Cl)cccc1Cl	10µM	n	n	n	n
CCN(CC)CCSc1nc2c([nH]1)c(=S)n(C)c(=O)n2C	u	5.6µM	x	n	n
Cc1ccc(NC(=S)NC(=O)C2CC2)cc1Cl	10µM	u	n	n	n
O=C(CS(=O)(=O)c1cccc2nsnc12)NCc1ccccc1Cl	n	n	x	n	n
COc1ccccc1NC(=O)c1nnn(-c2ccc(F)cc2)c1C	n	n	x	x	n
Cc1cccc(C)c1OCc1cc(C(=O)NCC2CCCCC2)no1	n	n	n	n	n
SMILES	GLP-1R inv ag	GLP1R cytotox	TSHR antag	GLP1R ag	PTHR1 agonist
COC(=O)c1c(-c2cccs2)csc1NC(=O)c1cc(OC)c(OC)c(OC)c1	n	n	x	x	n
O=C(CN1C2CCCC1CC(NC(=O)C1CCCCC1)C2)Nc1ccccc1C(F)(F)F (centres undefined)	u	n	n	n	n
CCN(CC)CC#CC(OC)(c1ccccc1)c1ccccc1	5.01µM	n	n	n	n
COc1ccc(CCNCc2c(C(=O)O)c(C)n(Cc3cccc(Cl)c3)c2C)c(OC)c1OC	n	n	x	x	n
COC(=O)c1cn(C(=O)c2ccccc2Cl)c2ccccc12	u	u	n	n	n
CC(C)CCNC(=O)CCn1c(=O)c2cccn2c2cccnc21	n	n	x	x	n
COc1cc(Br)c(CN2CCCN(C)CC2)cc1OC	u	n	n	n	n
COc1ccc(C(=O)NC(=S)Nc2ccc(S(N)(=O)=O)cc2)cc1	n	n	n	n	n
CCc1ccc(CNC(=O)CCCn2ccc3cc(S(=O)(=O)N4CCCC4)ccc32)cc1	8.9µM	n	x	x	n
Cc1c(C(=O)Nc2ccc(C(=O)O)cc2)nnn1-c1ccccc1	1.8µM	n	x	x	n
Cc1ccc2[nH]c(=O)c(CN(C(=O)c3cccc(Cl)c3)C(C)(C)C)cc2c1	n	n	x	x	n
CCN(CC)C(=O)c1sc2c(c1C)c(=O)n(Cc1ccccc1)c(=O)n2Cc1c(C)cc(C)cc1C	n	n	x	x	n
Cn1cc(-c2cc3n(n2)CCC(=O)N3CCCC(=O)Nc2ccccc2F)c2ccccc21	n	n	x	x	n
O=C(CC1C(=O)NCCN1C(=O)c1ccc(Cl)cc1)Nc1ccc(F)cc1 (centres undefined)	n	n	n	n	n
CCOc1ccccc1NC(=O)C1CCN(S(=O)(=O)c2cccc3nonc23)CC1	n	n	x	x	n
COc1ccc2c(c1)CC(C(=O)NCCN1CCN(c3cccc(C)c3C)CC1)CO2 (centres undefined)	n	n	x	x	n
O=C(CCN1C(=O)NC2(CCCC2)C1=O)Nc1ccc(Sc2ccc(Br)cc2)cc1	11µM	n	x	n	n
CC(=O)OCCNc1cc(Sc2nc3ccccc3[nH]2)c2nonc2c1[N+](=O)[O-]	n	u	-88	n	n
CCOC(=O)Cc1ccc(NC(=O)Nc2cccc(OCc3cc(=O)n4cc(C)ccc4n3)c2)cc1	n	n	x	x	n
COc1cccc(CNC(=O)CCCSc2ccccc2)c1	n	n	n	n	n
CCCCCC(=O)N1C[C@H](O)[C@@H](n2cc(-c3ccc(F)cc3)nn2)C[C@@H]1c1ccc(C)cc1	10µM	n	x	n	n
COc1ccc([C@@H]2CC=C(C(=O)O)[C@H](c3ccc(Cl)cc3)N2S(=O)(=O)c2ccccc2C)cc1	u	n	n	n	n
CCOc1ncccc1C(=O)OCc1ccc(C(=O)OC)cc1	n	u	n	11µM	n
Cc1cccc(CNS(=O)(=O)c2csc(C(N)=O)c2)c1	n	n	-70	n	n
NCCNCCN	x	x	x	n	x
CCNC(=S)N/N=C1\CCCCc2ccccc21	3.5µM	4µM	n	n	n
CC(C)(C)NCC(O)COc1ccccc1C(=O)CCc1ccccc1 (centres undefined)	11µM	u	n	n	n
Cc1ccc(N2C(=O)C(CC(=O)Nc3ccccc3)N(CCC3=CCCCC3)C2=O)cc1 (centres undefined)	u	n	x	x	n
CC(C)C(=O)N1c2nc(-c3ccco3)nn2C2(CCCCC2)[C@@H]2CCCC[C@@H]21	n	n	x	x	u
